Unmarked numbers belong to inactive results. Activity calls are given as the source filed them.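 Rule for the calls: active = IC50 below 10 µM at human M5 in a calcium flux test, acting as a negative modulator; inactive = the rest.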
Biological target: Muscarinic acetylcholine receptor M5 (Homo sapiens) (UniProt P08912)
Assay: M5 muscarinic receptor negative allosteric modulators, cell-based, single concentration, human M5 (AID 743025)
Settings: CHO-K1 hM5, ACh EC80 calcium flux, Fluo-4; at 10 µM; stronger effect = lower value

Sequence of Muscarinic acetylcholine receptor M5 (Homo sapiens) (P08912 whole entry, looked up): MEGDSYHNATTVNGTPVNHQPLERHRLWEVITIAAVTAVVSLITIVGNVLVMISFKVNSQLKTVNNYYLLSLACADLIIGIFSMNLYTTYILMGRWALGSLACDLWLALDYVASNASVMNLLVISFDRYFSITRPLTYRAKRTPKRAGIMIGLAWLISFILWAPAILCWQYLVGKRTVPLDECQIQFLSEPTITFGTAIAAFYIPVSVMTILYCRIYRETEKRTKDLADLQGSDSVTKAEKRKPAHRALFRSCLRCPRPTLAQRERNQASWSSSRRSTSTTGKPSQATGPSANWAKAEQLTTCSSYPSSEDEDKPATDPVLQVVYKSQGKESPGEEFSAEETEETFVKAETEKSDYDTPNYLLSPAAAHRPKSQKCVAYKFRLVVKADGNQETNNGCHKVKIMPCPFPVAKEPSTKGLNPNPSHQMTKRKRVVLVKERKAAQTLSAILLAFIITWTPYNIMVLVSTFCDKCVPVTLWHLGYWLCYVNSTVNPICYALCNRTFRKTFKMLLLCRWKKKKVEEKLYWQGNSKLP

Structure (SMILES)	activity remaining
O=C(c1ccccn1)N1CCN2C(=O)c3ccccc3C12c1ccc(Cl)cc1 (configuration not stated)	88.9%
O=C1c2ccccc2C2(c3ccccc3)N1CCN2C(=O)C(Cl)(Cl)Cl (configuration not stated)	55.1% (active)
O=C(Nc1cccc(Cl)c1)N1CCN2C(=O)c3ccccc3C12c1ccccc1 (configuration not stated)	83%
CCCCCC(=O)N1CCN2C(=O)c3ccccc3C12c1ccccc1 (configuration not stated)	75.3%
CS(=O)(=O)c1ccc(C23c4ccccc4C(=O)N2CCN3C(=O)c2ccc(F)c(F)c2)cc1 (configuration not stated)	77.3%
O=C(c1ccc(C(F)(F)F)cc1)N1CCN2C(=O)c3ccccc3C12c1ccccc1 (configuration not stated)	1.06% (active)
O=C(c1cc(F)ccc1F)N1CCN2C(=O)c3ccccc3C12c1ccccc1 (configuration not stated)	76%
O=C(c1ccccc1)N1CCCN2C(=O)c3ccccc3C12c1ccc(Cl)cc1 (configuration not stated)	82.5%
O=C(c1ccc(F)cc1)N1CCCC1c1ccccc1 (configuration not stated)	87%
COc1ccc(C23c4ccccc4C(=O)N2CCN3C(=O)c2cccc(F)c2)cc1 (configuration not stated)	57.4% (active)
O=C(c1cccc(C(F)(F)F)c1)N1CCN2C(=O)c3ccccc3C12c1ccccc1 (configuration not stated)	6.77% (active)
O=C(c1ccc(F)c(F)c1)N1CCc2ccccc2C1c1ccc(Cl)cc1 (configuration not stated)	67.4%
O=C1c2ccccc2C2(c3ccccc3)N(Cc3ccc(F)cc3)CCN12 (configuration not stated)	80.8%
O=C(c1ccc(OC(F)(F)F)cc1)N1CCN2C(=O)c3ncccc3C12c1ccccc1 (configuration not stated)	73.1%
Cc1ccc(C(=O)N2CCN3C(=O)c4ncccc4C23c2ccccc2)cc1 (configuration not stated)	63.1%
COc1ccc(C23c4ccccc4C(=O)N2CCN3C(=O)c2ccc(C)cc2)cc1 (configuration not stated)	68.4%
Cc1ccc(C23c4ccccc4C(=O)N2CCN3C(=O)c2ccc(F)cc2)cc1 (configuration not stated)	14.1% (active)
COc1ccccc1NC(=O)N1CCN2C(=O)c3ccccc3C12c1ccccc1 (configuration not stated)	86.6%
COc1ccc(C23NCCN2C(=O)c2ccccc23)cc1 (configuration not stated)	72.7%
O=C1c2ccccc2C(c2ccccc2)N1c1ccccc1 (configuration not stated)	82.3%
COc1ccc(C(=O)N2CCN3C(=O)c4ccccc4C23c2ccccc2)cc1 (configuration not stated)	77.7%
O=C1c2ccccc2C2(c3ccccc3)N1CCN2C(=O)C1CCCC1 (configuration not stated)	97.8%

Reference: PubChem BioAssay AID743025 (Vanderbilt Specialized Chemistry Center, 2013)
